Assay [1] is described as follows: NCI Yeast Anticancer Drug Screen. Data for the rad50 strain (AID 155).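 Also: 0% = growth of vehicle-only cultures of the same strain.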 As to conditions: S. cerevisiae rad50 strain growth inhibition, active compounds read high. An outline of the steps:
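Compounds were tested on a yeast strain with an engineered DNA damage repair alteration; the reported value is growth inhibition normalised to vehicle treatment.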

The nature of assay [2]: NCI Yeast Anticancer Drug Screen. Data for the mec2-1 strain (AID 157). The settings on record: S. cerevisiae mec2-1 strain, active compounds read high. An outline of the steps:
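Using mec2-1 yeast: add compound, measure growth, express inhibition versus vehicle-treated cultures.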

Assay [3] is described as follows: NCI Yeast Anticancer Drug Screen. Data for the sgs1 mgt1 strain (AID 161).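 Also: 0% = growth of cultures given vehicle only.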 As to conditions: S. cerevisiae sgs1 mgt1 strain, active compounds read high. An outline of the steps:
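Compounds are added to genetically altered yeast, and growth is compared with cultures given vehicle alone to give percent inhibition.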

Assay [4] is described as follows: NCI Yeast Anticancer Drug Screen. Data for the cln2 rad14 strain (AID 165).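 Also: 0% = growth equal to vehicle treated cultures.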 The settings on record: S. cerevisiae cln2 rad14 strain, active compounds read high. An outline of the steps:
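Yeast strain cln2 rad14, bearing defects in cell cycle control and DNA repair, serves as the test system; values reflect growth inhibition compared with vehicle.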

Assay [5] is described as follows: NCI Yeast Anticancer Drug Screen. Data for the bub3 strain (AID 167). The settings on record: S. cerevisiae bub3 mutant strain, active compounds read high. Put shortly:
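Growth of a checkpoint-deficient yeast mutant is measured after compound exposure. Values represent inhibition relative to vehicle.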

A short description of assay [6]: NCI Yeast Anticancer Drug Screen. Data for the mlh1 rad18 strain (AID 175). The settings on record: S. cerevisiae mlh1 rad18 strain growth inhibition, active compounds read high. Put shortly:
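Steps: expose repair-defective yeast to compound; measure growth; express inhibition against vehicle-treated controls.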

Where [7] appears, read: at 5.0 µM (retest, dose inferred, filed as 0.5).
Setting [8] is: at 50.0 µM (retest, dose inferred, filed as 5.0).

Data on nine molecules can be found in PubChem BioAssay (NCI).

The structures appear in SMILES notation. About 79,000 compounds went through this panel and 15% of them were active in at least one assay; those are over-represented in the sample as a whole. A number with no mark means an inactive call. The source made the active and inactive calls. Rule as the data show it: active = growth inhibition above about 70%; inactive = the rest.

As for `CNC(=O)NC(c1cc(OC)c(OC)c(OC)c1)c1cc2c(cc1O)OCO2` (configuration not stated), the growth inhibition in assay [1] (setting [7]) was -15%; in assay [1] (setting [8]), -9%; in assay [1] (at 50.0 µM), 17.2%; in assay [2] (setting [7]), -1%; in assay [2] (setting [8]), -8%; in assay [2] (at 50.0 µM), 13.4%. Besides, the growth inhibition was -14% in assay [3] (setting [7]); 5% in assay [3] (setting [8]); -0.1% in assay [3] (at 50.0 µM); -28% in assay [4] (setting [7]); -15% in assay [4] (setting [8]); 23.6% in assay [4] (at 50.0 µM). The growth inhibition in assay [5] (setting [7]) was -16%; in assay [5] (setting [8]) it was -4%; in assay [5] (at 50.0 µM) it was -1.6%; in assay [6] (setting [7]), -19%; in assay [6] (setting [8]), -5%; in assay [6] (at 50.0 µM), 16.8%.
As for `Clc1nnc(Cl)s1`, the growth inhibition is 3% in assay [1] (setting [7]); 36% in assay [1] (setting [8]); 29.1% in assay [1] (at 50.0 µM); 8% in assay [2] (setting [7]); 54% in assay [2] (setting [8]); 21.6% in assay [2] (at 50.0 µM). The growth inhibition was 2% in assay [3] (setting [7]); 67% in assay [3] (setting [8]); 19.4% in assay [3] (at 50.0 µM); 1% in assay [4] (setting [7]); 9% in assay [4] (setting [8]); 25.9% in assay [4] (at 50.0 µM). Also, the growth inhibition in assay [5] (setting [7]) is 5%; in assay [5] (setting [8]), 72% (active); in assay [5] (at 50.0 µM), 23.9%; in assay [6] (setting [7]), 5%; in assay [6] (setting [8]), 53%; in assay [6] (at 50.0 µM), 18.9%.
On to `OC(C1CCCC1=N/N=C1/CCCC1C(O)(C(F)(F)Cl)C(F)(F)Cl)(C(F)(F)Cl)C(F)(F)Cl` (configuration not stated), for which the growth inhibition in assay [1] (setting [7]) is -2%; in assay [1] (setting [8]), 22%; in assay [1] (at 50.0 µM) it was 86.3% (active); in assay [2] (setting [7]), -2%; in assay [2] (setting [8]) it was 25%; in assay [2] (at 50.0 µM) it was 89.3% (active). Besides, the growth inhibition in assay [3] (setting [7]) was -4%; in assay [3] (setting [8]), 7%; in assay [3] (at 50.0 µM), 90.9% (active); in assay [4] (setting [7]) it was 1%; in assay [4] (setting [8]) it was 26%; in assay [4] (at 50.0 µM), 88.8% (active). Also, the growth inhibition is 0% in assay [5] (setting [7]); 11% in assay [5] (setting [8]); 91.8% (active) in assay [5] (at 50.0 µM); -3% in assay [6] (setting [7]); 33% in assay [6] (setting [8]); 92% (active) in assay [6] (at 50.0 µM).
With `N[C@@H]1CCCC[C@@H]1N.O=C([O-])CN(CP(=O)([O-])[O-])CP(=O)([O-])[O-].[Pt+2]`, the growth inhibition in assay [1] (setting [7]) is -1%; in assay [1] (setting [8]) it was 89% (active); in assay [1] (at 50.0 µM) it was 99.5% (active); in assay [2] (setting [7]), 6%; in assay [2] (setting [8]), 75% (active); in assay [2] (at 50.0 µM), 99.7% (active). Further, the growth inhibition in assay [3] (setting [7]) is 8%; in assay [3] (setting [8]) it was 88% (active); in assay [3] (at 50.0 µM) it was 99.5% (active); in assay [4] (setting [7]), 3%; in assay [4] (setting [8]), 67%; in assay [4] (at 50.0 µM) it was 98.3% (active). The growth inhibition was 5% in assay [5] (setting [7]); 89% (active) in assay [5] (setting [8]); 99.3% (active) in assay [5] (at 50.0 µM); -1% in assay [6] (setting [7]); 77% (active) in assay [6] (setting [8]); 99.5% (active) in assay [6] (at 50.0 µM).
On to `CCc1ccc(/C(C)=N/NC(N)=S)cc1`, for which the growth inhibition is -4% in assay [1] (setting [7]); 89% (active) in assay [1] (setting [8]); 53.6% in assay [1] (at 50.0 µM); -4% in assay [2] (setting [7]); 95% (active) in assay [2] (setting [8]); 19.9% in assay [2] (at 50.0 µM). For the same molecule, the growth inhibition is 3% in assay [3] (setting [7]); 91% (active) in assay [3] (setting [8]); 42.8% in assay [3] (at 50.0 µM); -18% in assay [4] (setting [7]); 74% (active) in assay [4] (setting [8]); 54.8% in assay [4] (at 50.0 µM). In addition, the growth inhibition was -9% in assay [5] (setting [7]); 92% (active) in assay [5] (setting [8]); 34.8% in assay [5] (at 50.0 µM); -2% in assay [6] (setting [7]); 93% (active) in assay [6] (setting [8]); 74.5% (active) in assay [6] (at 50.0 µM).
As for `CC(C)=CCC/C(C)=C/CC/C(C)=C/CSc1ccccc1C(=O)O`, the growth inhibition in assay [1] (setting [7]) is 22%; in assay [1] (setting [8]), 17%; in assay [1] (at 50.0 µM) it was 76.3% (active); in assay [2] (setting [7]), 10%; in assay [2] (setting [8]) it was 14%; in assay [2] (at 50.0 µM), 75.8% (active). For the same molecule, the growth inhibition in assay [3] (setting [7]) is 14%; in assay [3] (setting [8]), 10%; in assay [3] (at 50.0 µM) it was 54.5%; in assay [4] (setting [7]), 8%; in assay [4] (setting [8]), 20%; in assay [4] (at 50.0 µM), 10.2%. Moreover, the growth inhibition in assay [5] (setting [7]) is 18%; in assay [5] (setting [8]), 19%; in assay [5] (at 50.0 µM), 62.2%; in assay [6] (setting [7]), 22%; in assay [6] (setting [8]), 18%; in assay [6] (at 50.0 µM) it was 41.5%.
For the molecule `N#C/C(=C1C=C/C(=N/O)c2ccccc2/1)c1ccc(Cl)cc1`, the growth inhibition is 11% in assay [1] (setting [7]); 17% in assay [1] (setting [8]); 56% in assay [1] (at 50.0 µM); -6% in assay [2] (setting [7]); 26% in assay [2] (setting [8]); 77.3% (active) in assay [2] (at 50.0 µM). Moreover, the growth inhibition in assay [3] (setting [7]) was 1%; in assay [3] (setting [8]) it was 1%; in assay [3] (at 50.0 µM), 60.8%; in assay [4] (setting [7]), -1%; in assay [4] (setting [8]) it was 6%; in assay [4] (at 50.0 µM), 41.1%. The growth inhibition in assay [5] (setting [7]) is -4%; in assay [5] (setting [8]), 61%; in assay [5] (at 50.0 µM), 34.5%; in assay [6] (setting [7]) it was -9%; in assay [6] (setting [8]) it was 28%; in assay [6] (at 50.0 µM), 72.6% (active).
`COc1ccc(OCC(O)CN2CCN(c3cccc(Cl)c3)CC2)cc1` (configuration not stated): the growth inhibition in assay [1] (setting [7]) was -2%; in assay [1] (setting [8]) it was -3%; in assay [1] (at 50.0 µM), 72.5% (active); in assay [2] (setting [7]), 15%; in assay [2] (setting [8]) it was 28%; in assay [2] (at 50.0 µM), 37.6%. Further, the growth inhibition in assay [3] (setting [7]) is 1%; in assay [3] (setting [8]) it was 23%; in assay [3] (at 50.0 µM), 95.5% (active); in assay [4] (setting [7]), -6%; in assay [4] (setting [8]), -7%; in assay [4] (at 50.0 µM), 33.6%. The growth inhibition in assay [5] (setting [7]) was -4%; in assay [5] (setting [8]) it was 8%; in assay [5] (at 50.0 µM), 42.6%; in assay [6] (setting [7]), 20%; in assay [6] (setting [8]) it was 31%; in assay [6] (at 50.0 µM), 69.9%.
For the molecule `COc1ccc2ccccc2c1-c1c(O)ccc2ccccc12`, the growth inhibition in assay [1] (setting [7]) is 0%; in assay [1] (setting [8]), 80% (active); in assay [1] (at 50.0 µM) it was 93.5% (active); in assay [2] (setting [7]), -5%; in assay [2] (setting [8]), 71% (active); in assay [2] (at 50.0 µM) it was 95.8% (active). Also, the growth inhibition in assay [3] (setting [7]) was -2%; in assay [3] (setting [8]) it was 63%; in assay [3] (at 50.0 µM) it was 97.2% (active); in assay [4] (setting [7]), -5%; in assay [4] (setting [8]), 72% (active); in assay [4] (at 50.0 µM) it was 93.3% (active). Also, the growth inhibition is -6% in assay [5] (setting [7]); 64% in assay [5] (setting [8]); 97.9% (active) in assay [5] (at 50.0 µM); -8% in assay [6] (setting [7]); 78% (active) in assay [6] (setting [8]); 96% (active) in assay [6] (at 50.0 µM).
